This passage reports INHIBITION results from ChEMBL document CHEMBL4513216, “Probing the Open Global Health Chemical Diversity Library for Multistage-Active Starting Points for Next-Generation Antimalarials” (ACS Infect Dis, 2020).

Screen size: about 69,000 compounds; about 8,600 (12%) showed an effect of 50% or more. This excerpt belongs to a sample that is enriched for strong results.

The subject of this test is Plasmodium berghei. The experiment in a line: Screen against P. berghei liver stage (PbLuc), transformed with Luciferase, at 10uM. The class given is functional, HepG2. As to conditions: tested at 10 uM.
`Cc1nn(C)c2ncnc(N3CCCC(OCc4ccccn4)C3)c12` (centres undefined): the INHIBITION stood at -46.6%.

Regarding `CN(Cc1ccccc1)C(=O)CN1CCOC(Cn2cncn2)C1` (centres undefined), the INHIBITION amounted to -9.37%.

For `O=C(Cc1ccc(Cl)cc1)N1CCC(O)(C(F)(F)F)C1` (centres undefined), the INHIBITION came out at -55%.

`Cc1nc(C)n(CC2CCCN(Cc3cn4c(C)cccc4n3)C2)n1` (centres undefined): the INHIBITION is listed as 5.03%.

For the compound `Cc1cc(C)nc(N2CCN(Cc3nccn3C)CC2)n1`, the INHIBITION is 7.52%.

As for `COCCN1CCC(C(=O)N(C)Cc2cccc(Cl)c2)C1` (centres undefined), the INHIBITION is recorded as 13.9%.

`Cc1cc(NC(=O)CCn2cncn2)no1`: the INHIBITION stood at 44.3%.

Take `CCn1nc(C)c(NC(=O)CN2CC[C@@H](F)C2)c1C`: the INHIBITION was 24.5%.

As for `Cc1nn(CC(O)CN2CCc3ccccc3C2)c(=O)c2ccccc12` (centres undefined), the INHIBITION is reported as 18.6%.

Regarding `O=C(NC1CCC1)[C@@H]1CCO[C@@H]2CCN(CCc3ccccc3)C[C@H]21`, the INHIBITION is on record as 53.5%.

As to `c1ccc2nc(N3CCOC(Cn4cncn4)C3)cnc2c1` (centres undefined), the INHIBITION is on record as -44.3%.

In the case of `CCOC(=O)N(C)C1CCN(Cc2cnc3ccccn23)CC1`, the INHIBITION worked out at 8.12%.

Turning to `CCCn1nccc1NC(=O)CN1CCCC1Cn1nc(C)nc1C` (centres undefined), the INHIBITION is -101%.

Take `O=C(CCc1cc2n(n1)CCCNC2)N1CCN(C2CCCC2)C(=O)C1`: the INHIBITION is -34.8%.

`O=C(c1cc(F)ccc1O)N1CCN(C(=O)C2CCC2)CC1`: the INHIBITION came to 6.11%.

Regarding `CC(C)n1ccc(CN2CCOC(CNc3cccnn3)C2)n1` (centres undefined), the INHIBITION came out at -31.5%.

Take `CC(C)=CCN1C(=O)[C@@H]2CC[C@H]1CN(C(=O)CCc1nnc(Cl)[nH]1)C2`: the INHIBITION was -15.3%.

Consider `O=C(CN1CCOC(CNc2cccnn2)C1)NCc1ccccn1` (centres undefined), for which the INHIBITION amounted to 23.5%.

In the case of `O=C1CCN(C(=O)NCC(c2ccccc2)c2ccccc2)CCN1`, the INHIBITION is -61.4%.

As for `O=c1c2cn[nH]c2nc(SCCN2CCOCC2)n1-c1ccccc1`, the INHIBITION came out at 21.5%.

`CCc1nnsc1C(=O)N1CCCC1c1c(C)nn(C)c1OC` (centres undefined): the INHIBITION is -25.8%.

Turning to `Cc1noc(C)c1CN1C[C@@H](N(C)Cc2ccco2)[C@H]2OCCC[C@H]21`, the INHIBITION turned out to be 20.6%.

Regarding `Cc1cnn(CC2CN(Cc3nc(-c4ccsc4)no3)CCO2)c1` (centres undefined), the INHIBITION came out at 49.75%.

As for `O=C(CCn1cncn1)NC1(c2cccc(Br)c2)CCC1`, the INHIBITION is reported as 33.5%.

Take `CC(C)NC(=O)CC1COC2(CCN(Cc3cccnc3)CC2)C1` (centres undefined): the INHIBITION is given as 13.7%.

For the compound `O=C1CC(c2cccs2)c2cnn(C3CCCC3)c2N1` (centres undefined), the INHIBITION is recorded as 14.4%.

Regarding `Cc1ccsc1C(=O)N1CC[C@H]2CO[C@H](CN(C)C)[C@H]2C1`, the INHIBITION is on record as -47.5%.

As to `COCCc1noc(CN2C(=O)OC[C@@H]2C(C)C)n1`, the INHIBITION turned out to be 55.9%.

For `CCc1nnc2n1CCN(C(C(=O)NC1CC1)c1ccc(F)cc1)C2` (centres undefined), the INHIBITION is on record as 2.61%.

In the case of `COc1ccccc1OC1CCN(C(=O)c2c[nH]c(=O)[nH]c2=O)CC1`, the INHIBITION came out at -7.76%.

With `CCOc1ncnc2c1CCN(C(=O)c1ccncc1F)CC2`, the INHIBITION turned out to be 54.4%.

In the case of `CC(C)OCCCNC(=O)C1CC(=O)N(c2n[nH]c3cccc(F)c23)C1` (centres undefined), the INHIBITION was -10.9%.

In the case of `NC(=O)N1CCC2(CCN(Cc3ccccn3)C2=O)C1` (centres undefined), the INHIBITION is given as 24.5%.

As for `O=C(COc1ccc2c(c1)CCC2)N1CCCC1c1ccc[nH]1` (centres undefined), the INHIBITION is on record as -38.6%.

On to `CC(=O)Nc1nc(CS(=O)(=O)Cc2ccccc2)cs1`, for which the INHIBITION is 55.4%.

Take `Cn1nccc1CNC(=O)CCn1nc(C(F)(F)F)cc1C1CC1`: the INHIBITION was determined as -49.3%.

As for `CS(=O)(=O)N1CCOCC2(CCN(c3ccccn3)C2)C1` (centres undefined), the INHIBITION was 5.96%.

As to `CS(=O)(=O)N1CCCC12CCN(Cc1nccs1)CC2`, the INHIBITION is reported as 28.2%.

As for `CNC(=O)N1CCOCC1c1c(C)nn(C)c1C` (centres undefined), the INHIBITION is recorded as 28.7%.

As to `NC(=O)CN1CCCC(c2cncc(Nc3ncccn3)n2)C1` (centres undefined), the INHIBITION is 59%.

Take `CN1C(=O)[C@@H]2CC[C@H]1CN(C(=O)c1nnc3n1CCCCC3)C2`: the INHIBITION was -89.9%.

`COCc1noc(-c2ccc(N3CCC[C@H]3CO)nc2)n1`: the INHIBITION was 75.7%.

As to `CCC(NCCn1cc(C)cn1)C(=O)Nc1cc(C)on1` (centres undefined), the INHIBITION is 35.4%.

As to `CCc1nc(C)c(C(=O)NCCNc2ncnc3sccc23)s1`, the INHIBITION amounted to 93.3%.

In the case of `Cc1nc(C2CCCN2Cc2nc(C3CC3)no2)no1` (centres undefined), the INHIBITION is listed as 26.9%.

On to `Cc1ccnc(OC[C@@]23CCO[C@@H]2CCN(S(C)(=O)=O)C3)n1`, for which the INHIBITION is given as 57.1%.

As to `COc1ncc(C2(O)CCN(Cc3c(F)cccc3F)CC2)c(OC)n1`, the INHIBITION came out at 53%.

Consider `NCc1ccccc1Sc1ccc(O)cc1`, for which the INHIBITION was 39.4%.

As to `CC1CN(CCOc2cccc(C#N)c2)CCN1Cc1nccn1C` (centres undefined), the INHIBITION came to -3.2%.

As to `Cc1noc(C)c1CN1CC[C@H]2OCC[C@@]2(C(=O)N2CCOCC2)C1`, the INHIBITION is 47.4%.

With `COCCN1CCC(c2nc3cc(C)ccc3[nH]2)CC1`, the INHIBITION was determined as 15.5%.

Regarding `COC(=O)c1ccc(NC(=O)CCc2ccncc2)c(C)c1`, the INHIBITION is listed as 50.1%.

Take `Cn1c(=O)oc2cc(Nc3nccnc3C#N)ccc21`: the INHIBITION is listed as 36.5%.

`O=C(NCC1(CO)CC1)c1nnn(-c2ccc(F)cc2)c1C1CC1`: the INHIBITION is 78.2%.
